# High-throughput results: PubChem, several laboratories
# ATG4B inhibitor: inhibitors of human ATG4B cysteine protease; Q9Y4P1; ATG4B cleavage of LC3-PLA2, NBD-HPC fluorescence, 1 h; AID 504462; inhibition, % at 8.33 µM; 0.51% of 340,000 active; in the data active = inhibition above about 40%
# SUMO1-SIM PPI: SUMO1-SIM interaction modulation | P63165 | SUMO1 binding to a labelled peptide, TR-FRET, 1 h | inhibition, % at 20 µM | 0.33% of 360,000 active; in the data active = inhibition above about 37%
# Rin1 Abl inh: inhibitors of human Rin1-Abl protein interaction; P00519+Q13671; TR-FRET Rin1/Abl binding, biochemical; inhibition, % at 7.35 µM; 0.4% of 360,000 active; in the data active = inhibition above about 5%, passing the limit was not always enough
# Target sequence (P00519 whole entry, looked up): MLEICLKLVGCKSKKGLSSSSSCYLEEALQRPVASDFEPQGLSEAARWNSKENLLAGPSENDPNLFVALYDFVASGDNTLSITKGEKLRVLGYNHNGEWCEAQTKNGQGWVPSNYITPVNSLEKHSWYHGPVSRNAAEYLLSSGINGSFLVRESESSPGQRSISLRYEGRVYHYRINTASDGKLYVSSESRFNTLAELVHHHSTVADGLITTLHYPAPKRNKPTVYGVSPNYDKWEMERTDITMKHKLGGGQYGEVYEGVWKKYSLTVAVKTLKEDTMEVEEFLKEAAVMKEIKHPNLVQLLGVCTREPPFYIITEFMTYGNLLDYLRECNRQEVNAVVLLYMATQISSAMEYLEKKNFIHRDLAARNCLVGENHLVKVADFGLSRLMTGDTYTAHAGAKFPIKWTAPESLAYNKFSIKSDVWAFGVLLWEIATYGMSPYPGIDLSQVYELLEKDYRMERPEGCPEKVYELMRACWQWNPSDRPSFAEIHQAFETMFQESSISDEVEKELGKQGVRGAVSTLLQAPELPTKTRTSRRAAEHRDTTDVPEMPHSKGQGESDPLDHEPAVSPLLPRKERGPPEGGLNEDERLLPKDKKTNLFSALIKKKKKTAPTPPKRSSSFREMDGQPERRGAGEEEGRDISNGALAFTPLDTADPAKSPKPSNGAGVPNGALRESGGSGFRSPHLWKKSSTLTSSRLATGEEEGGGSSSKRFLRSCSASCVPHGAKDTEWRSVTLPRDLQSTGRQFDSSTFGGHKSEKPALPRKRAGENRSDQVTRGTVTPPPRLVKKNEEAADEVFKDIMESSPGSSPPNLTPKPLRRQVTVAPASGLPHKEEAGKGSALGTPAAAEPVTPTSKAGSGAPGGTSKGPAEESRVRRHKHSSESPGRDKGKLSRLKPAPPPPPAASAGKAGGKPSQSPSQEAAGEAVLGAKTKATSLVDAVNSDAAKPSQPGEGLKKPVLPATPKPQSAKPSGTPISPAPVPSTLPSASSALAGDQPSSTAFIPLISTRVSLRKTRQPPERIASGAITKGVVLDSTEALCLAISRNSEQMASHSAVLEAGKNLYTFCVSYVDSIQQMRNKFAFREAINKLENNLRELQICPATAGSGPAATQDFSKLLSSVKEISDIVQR
# Target sequence (Q13671 whole entry, looked up): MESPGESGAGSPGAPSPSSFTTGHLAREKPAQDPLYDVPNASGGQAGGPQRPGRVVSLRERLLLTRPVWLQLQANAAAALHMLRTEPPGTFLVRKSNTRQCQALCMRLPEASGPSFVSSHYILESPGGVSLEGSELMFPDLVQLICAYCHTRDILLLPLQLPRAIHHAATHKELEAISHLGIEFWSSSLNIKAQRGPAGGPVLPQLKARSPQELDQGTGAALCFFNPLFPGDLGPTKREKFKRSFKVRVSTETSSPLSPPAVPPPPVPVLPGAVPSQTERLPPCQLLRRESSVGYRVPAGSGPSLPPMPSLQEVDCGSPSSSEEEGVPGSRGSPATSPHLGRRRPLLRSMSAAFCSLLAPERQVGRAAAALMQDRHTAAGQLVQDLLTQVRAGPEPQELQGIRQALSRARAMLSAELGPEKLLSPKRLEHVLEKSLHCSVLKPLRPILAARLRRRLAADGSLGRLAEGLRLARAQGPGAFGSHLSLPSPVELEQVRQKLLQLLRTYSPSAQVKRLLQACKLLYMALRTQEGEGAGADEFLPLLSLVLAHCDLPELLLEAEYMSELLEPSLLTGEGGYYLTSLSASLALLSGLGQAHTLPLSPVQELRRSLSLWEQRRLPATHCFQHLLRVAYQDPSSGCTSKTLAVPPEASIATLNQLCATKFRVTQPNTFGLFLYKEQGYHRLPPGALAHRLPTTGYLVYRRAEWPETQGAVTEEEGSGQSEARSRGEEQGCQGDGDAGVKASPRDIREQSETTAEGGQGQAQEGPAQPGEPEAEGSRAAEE
# Neddylation inh: cullin neddylation inhibition; AID 651699; P61081+Q13564; 0.58% of 360,000 active; TR-FRET cullin neddylation, biochemical; inhibition, % at 25 µM; in the data active = inhibition above about 36%
# ATG4B conf: confirmation of human ATG4B inhibitors. shares compounds with ATG4B inhibitor. ATG4B protease fluorescent substrate cleavage assay. inhibition, % at 8.33 µM. 92% of 320 active. AID 504757; in the data active = inhibition above about 39%
# PLA2 counter: counter-screen for ATG4B inhibitors: human phospholipase A2 | inhibition, % at 8.33 µM | shares compounds with ATG4B inhibitor | 66% of 1,600 active | purified PLA2, NBD-C6-HPC fluorescence, 45 min; in the data active = inhibition above about 50%
# Starred values were filed as active, the others as inactive; nt = no result given. This is a sample that favours compounds with a hit; in the whole collection about 1.7% have one here.
SMILES,ATG4B inhibitor,SUMO1-SIM PPI,Rin1 Abl inh,Neddylation inh,PLA2 counter,others
NC(=O)Cc1ccc(Nc2nnc(-c3ccc(O)cc3)c3ccccc23)cc1,92*,-3,3,34,91*,
CCn1c2ccccc2c2nc3cc(C(=O)O)ccc3nc21,-3,5,1,29,nt,
CC(C)(C)c1ccccc1N=Cc1ccc2ccccc2n1,54*,-2,-1,3,35,ATG4B conf=74*
Cc1ccc(S(=O)(=O)Nc2ccc(-c3nnc(SCc4ccccc4Cl)o3)cc2)cc1,52*,0,0,-3,46,
Cc1cc(C)c(OCC(=O)Nc2cccc(NC(=O)c3ccco3)c2)c(Br)c1,60*,0,4,7,63*,
CC1CCCN(C(=O)c2ccc3c(=O)n(Cc4ccc5c(c4)OCO5)c(=S)[nH]c3c2)C1 (centres undefined),85*,-1,-2,-40,62*,
COc1ccccc1-c1nc(S(=O)(=O)c2ccccc2)c(N2CCCCC2)o1,9,-1,1,3,nt,
O=C(Nc1c(F)cccc1F)c1ccc2c(c1)CCN2S(=O)(=O)c1ccccc1,69*,0,-1,-2,69*,
COc1ccc(-c2cc(C(=O)N3CCCC3)c3ccccc3n2)cc1OC,-10,3,-1,32,nt,
O=C(Nc1nc(-c2cc(Cl)sc2Cl)cs1)c1cccs1,17,1,-1,29,nt,
COc1ccc2sc(-c3ccc(SC)cc3)c(C#CC(C)(C)O)c2c1,-6,-11,2,36,nt,
CN(C)/C=C1\Oc2ccc3ccccc3c2C1=O,-9,-13,-1,13,nt,
CCNC(=O)CN1c2cccc3cccc(c23)S1(=O)=O,-10,-2,-4,36,nt,
O=C(c1ccc(CSc2ccc(Cl)cc2)o1)N1CCOCC1,nt,6,5,-3,nt,
O=C1CN(c2nc(-c3cccs3)nc3sc4c(c23)CCCC4)CCN1,76*,-11,-2,nt,87*,
Cc1ccc(-c2nc3ccccc3[nH]2)cc1NC(=S)NC(=O)c1ccccc1Br,41*,4,0,-12,61*,
CCc1nc2c(OCCOC)cccn2c1N(C)C(=O)Nc1ccccc1OC,nt,3,1,11,nt,
O=C(O)/C=C\C(=O)Nc1ccc(Oc2ccccc2)cc1,-12,5,-1,2,nt,
O=C(CNCCc1ccc(Cl)cc1Cl)NCc1ccco1,41*,-2,0,9,45,ATG4B conf=66*
O=S1(=O)N(Cc2ccccc2F)CCCN1Cc1c(F)cccc1Cl,68*,1,3,-2,83*,
CCc1cc2c(=O)c(-c3nc4ccccc4n3C)c(COCC(=O)O)oc2cc1OC(=O)C(C)(C)C,4,7,-2,31,nt,
O=c1[nH]cnc2sc3c(c12)CN(Cc1ccccc1)CC3,-4,-8,0,nt,nt,
CN(C)S(=O)(=O)c1ccc2[nH]cc(/C=C/c3nc4ccccc4c(=O)n3-c3ccccc3)c2c1,42*,-1,3,nt,9,ATG4B conf=105*
O=c1cc(-c2ccccc2)[nH]n1-c1ccccc1,-4,7,2,38,nt,
CC(C)(C)c1cc(=O)[nH]c(SCc2ccccc2Cl)n1,50*,2,-1,-3,52*,
SMILES,ATG4B inhibitor,SUMO1-SIM PPI,Rin1 Abl inh,Neddylation inh,PLA2 counter,others
O=C(CC1S/C(=N/N=C/c2cccs2)NC1=O)Nc1ccc(Cl)c(Cl)c1 (centres undefined),61*,0,3,-1,12,ATG4B conf=59*
CCN(CC)C(=O)C1=C(C)N(CCCOC)C(=O)C(CC(=O)NC2CCCCC2)C1 (centres undefined),nt,4,1,0,nt,
COc1ccc2cc3cc(C(=O)N4CC(C)CC(C)C4)oc3nc2c1 (centres undefined),49*,-30,-6,38,54*,
Cc1cccc(NC(=S)Nc2ccc(Oc3ccccc3)cc2)n1,44*,2,-2,12,45,ATG4B conf=67*
Cc1ccc(C(=O)c2c(NC(=O)c3ccccc3C)sc(C)c2C)cc1,63*,-1,2,-13,50,
OCCCNc1ncnc2c1ncn2[C@H]1CN(Cc2cccs2)C[C@@H](CO)O1,nt,-5,2,4,nt,
COc1ccc(S(=O)(=O)NCc2cccnc2)cc1NC(=O)c1ccccc1C,-1,21,1,-14,nt,
COc1ccc(C(=O)/C=C/c2cccc(OCc3ccccc3)c2)cc1CSCC(=O)O,49*,12,-2,8,61*,
Cc1noc(C)c1S(=O)(=O)NC(=O)C1(C)CCN1C(=O)CC(c1ccccc1)c1ccccc1 (centres undefined),nt,-6,-4,13,nt,
Cc1cc(C)cc(NC(=O)c2nnn(Cc3cc(C)ccc3C)c2N)c1,57*,1,-5,7,78*,
CCOc1ccccc1NC(=O)c1cc(C(=O)c2cc(Br)ccc2O)coc1=N,56*,28,0,-8,57*,
CCN(CC)C1Oc2cc3c(cc2C(c2cc(OC)c(OC)c(OC)c2)C1C)OCO3 (centres undefined),3,-3,2,5,nt,
COc1cc(C(=O)N/N=C/c2coc3ccc(Cl)cc3c2=O)ccc1O,51*,-4,-1,7,38,ATG4B conf=38
CCc1nc(N2CCN(C(=S)NCCCOC)CC2)c2c3c(sc2n1)CCCC3,72*,2,0,-30,80*,
N#CCC(=O)Nc1ccc(C(=O)OCC(=O)N=c2sccn2Cc2ccccc2Cl)cc1,41*,4,1,-6,57*,
CC1CC(C)CN(C(=O)COC(=O)CN2C(=O)c3ccccc3C2=O)C1 (centres undefined),-5,-4,1,-13,nt,
CC(=O)NC(c1cccc(F)c1)c1nc(-c2cccc(C(F)(F)F)c2)cs1 (centres undefined),nt,1,4,-18,nt,
COc1ccc(/C=C/c2nc(S(=O)(=O)c3ccccc3)c(NCCCN(C)C)o2)cc1OC,4,-5,-6,34,nt,
CS(=O)(=O)c1ccccc1-c1nc(-c2ccc(C(F)(F)F)cc2)no1,26,-1,3,1,nt,
CC1(Cc2ccccc2Cl)C(=O)Nc2ccc(OC(F)(F)F)cc21 (centres undefined),nt,3,0,0,nt,
Cc1cc(N/N=C/c2ccc(Cl)cc2Cl)nc(NCc2ccccc2)n1,85*,2,2,28,88*,
O=C(Cn1nnc(-c2ccc(S(=O)(=O)N3CCCC3)cc2)n1)Nc1ccccc1-n1cccc1,54*,-6,-2,-4,62*,
Cc1cc(C)cc(-n2c(C)cc(/C=C3\C(=N)N4N=C(CC(C)C)SC4=NC3=O)c2C)c1,44*,1,1,nt,47,ATG4B conf=46*
